# Assay results: PubChem BioAssay (EPA / NIEHS)
# Active and inactive are the calls of the source. Rule for the calls: active = hit-call score of the fitted dose curve at least 0.9, where 1 is the maximum; inactive = score below 0.9.
# Read-out: Interferon-inducible T-cell alpha chemoattractant (ITAC), CXCL11 (gene 6373)
# Assay: BSK_BE3C_ITAC: BioMAP Diversity Plus: BE3C Assay for Interferon-inducible T-cell alpha chemoattractant (ITAC) Biomarker Activity (AID 2284279)
# Conditions: primary human bronchial epithelial cells
# Experimental: BSK_BE3C is a cell-based, multiplexed-readout assay that uses bronchial epithelial cell, a human lung primary cell, with measurements taken at 24 hours after chemical dosing in a 96-well plate.BSK_BE3C_ITAC is an assay component measured in the BSK_BE3C assay. It measures I-TAC antibody related to regulation of gene expression using ELISA technology.Data from the assay component BSK_BE3C_ITAC was analyzed at the endpoint, BSK_BE3C_ITAC, in the positive analysis fitting direction relative to DMSO as the negative control and baseline of activity. Using a type of binding reporter, gain or loss-of-signal activity can be used to understand protein changes. To generalize the intended target to other relatable targets, this assay endpoint is annotated to the 'cytokine' intended target family, where the subfamily is 'chemotactic factor'.
# The levels of cell surface (or secreted, indicated by the prefix "s") biomarker endpoints were measured by ELISA. Overt cytotoxicity to cells in confluent adherent cultures (all systems other than the BT system) was assessed by measuring total protein levels using sulforhodamine B (SRB) staining in parallel cultures at the time of biomarker measurements, indicated as SRB endpoints. For proliferation assays for adherent cell types, individual cell types are cultured at sub-confluence and relative cell numbers quantified by SRB staining at time points optimized for each system (48 h: 3C and CASM3C systems; 72 h: BT and HDF3CGF systems; 96 h: SAg system). SRB was performed by staining cells with 0.1% SRB after fixation with 10% TCA and reading wells at 560 nm.Viability and proliferation of PBMC (T cells) was quantified by Alamar Blue reduction for the SAg and BT systems. For PBMC viability (referred to as PBMC Cytotoxicity within the assay endpoint names), cells were plated (75,000/well in a 96-well plate) and then chemical samples added for 1 h before addition of activators, SEB and TSST-1 (20 ng/mL final concentration each). Cells were incubated for 90 h. Then, Alamar Blue (20 uL/well) (Invitrogen, Cat DAL1100) was added for 6 h, and the plates were read with a fluorescence microplate reader at 546/580 nm (excitation/emission). For PBMC proliferation, cells were plated and activated as above but incubated for only 16 h prior to addition of Alamar Blue. Plates were read after 6 h.
row,Structure (SMILES),outcome
1,FC(F)=C(F)C(F)(F)C(F)(F)C(F)(F)C(F)(F)C(F)(F)C(F)(F)F,inactive
2,O=C(Cl)C(F)(F)C(F)(F)C(F)(F)C(=O)Cl,inactive
3,NCC(F)(F)C(F)(F)C(F)(F)C(F)(F)F,inactive
4,OCCC(F)(F)C(F)(F)C(F)(F)C(F)(F)F,inactive
5,OC(O)(C(F)C(O)(O)C(F)(F)F)C(F)(F)F,inactive
6,FC(F)(F)COC(OCC(F)(F)F)OCC(F)(F)F,inactive
7,O=S(=O)(O)CCC(F)(F)C(F)(F)C(F)(F)C(F)(F)C(F)(F)C(F)(F)F,inactive
8,FC(F)C(F)(F)COCC1CO1 (stereo not given),inactive
9,FC(F)(F)C(F)(F)C(F)(F)C(F)(F)C(F)(F)C(F)(F)I,inactive
10,C[Si](C)(C)C(F)(F)C(F)(F)C(F)(F)F,inactive
